The panel holds about 83,000 compounds, 20% with a hit somewhere; the sample as a whole holds those more often.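 48-hour exposure, single concentration, 96-well plates; percent growth endpoint where 0 means no net growth. Active: below 10.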 Unmarked numbers belong to inactive results. Calls of active or inactive are those of the source.

For this experiment, the system named is HL-60(TB) leukemia. Put plainly: NCI-60 one-dose screen, 48 h (100 = growth as untreated, 0 = no growth, -100 = all killed). The settings on record: 10 µM unless noted.
Take `CCN(CC)CCCCCNc1cc(OC(=O)c2ccccc2)cc2cccnc12`: the growth is 79.8%. Consider `COc1ccc(-c2cc(-c3ccc(N(C)C)cc3)c(C#N)c(N3CCCC3)n2)cc1`, for which the growth was 67.2%. In the case of `CC(=O)OC1Oc2ccccc2-c2oc(=O)c(-c3cc4ccc(N(C)C)cc4oc3=O)cc21` (stereo not given) it was -9.4% (active); in that of `O=C(CN1CCN(c2cc3c(cc2F)c(=O)c(C(=O)O)cn3C2CC2)CC1)Nc1cc(=O)[nH]c(=O)[nH]1`, 103%; in that of `CCC(=O)c1ccc(O)c(OC)c1`, 102%. Consider `O=C(/C=C/c1ccccc1Cl)c1cccc(OCCCCOc2cccc(C(=O)/C=C/c3ccccc3Cl)c2)c1`, for which the growth is 105%. With `CSc1ccc2c3c(n(C[C@H](O)CO)c(=O)c2c1)-c1ccccc1C3=O`, the growth was -12.2% (active). The value for `Nc1nc(Nc2ccc(F)cc2)nn1C(=O)c1cc(Cl)ccc1Cl` was 65.1%; that for `CCCc1cc(=O)oc2c(C(=O)CC(C)C)c(O)c(CC=C(C)C)c(O)c12` was 2.72% (active). Turning to `N#C/C(=C\c1ccc(-c2cccc(C(F)(F)F)c2)o1)c1nc(-c2ccco2)cs1`, the growth is 101%.

For the compound `O=C(Nc1ccc(OCc2nnc(-c3ccc(Cl)cc3)o2)c(F)c1)Nc1ccc(Cl)c(Cl)c1`, the growth is 95.5%.

`O=C(CCN1CCCCC1)c1ccc(Cl)cc1`: the growth was 111%. In the case of `CCc1ccc(Oc2c(-c3ccc(OCCc4cccc(C(F)(F)F)c4)cc3O)n[nH]c2C(F)(F)F)cc1`, the growth was 50.9%.

For `NS(=O)(=O)c1ccccc1NC(=O)Nc1nc2ccccc2s1`, the growth was 102%.

Regarding `COc1cc(-c2ccc(-[n+]3nc(-c4ccc([N+](=O)[O-])cc4)nn3-c3ccc([N+](=O)[O-])cc3)c(OC)c2)ccc1-[n+]1nc(-c2ccc([N+](=O)[O-])cc2)nn1-c1ccc([N+](=O)[O-])cc1`, the growth was 14.2%. The value for `CC(=O)OC1/C=C\CC/C=C\C1` (stereo not given) was 101%; that for `CO[C@H](C(=O)N[C@@H](CCCCNC(=O)OCc1ccccc1)C(=O)OC(C)(C)C)[C@@H]1Cc2cc3cc(OC4CC(OC5CC(O)C(O)C(C)O5)C(O)C(C)O4)c(C)c(O)c3c(O)c2C(=O)[C@H]1OC1CC(OC2CC(OC3CC(C)(O)C(O)C(C)O3)C(O)C(C)O2)C(O)C(C)O1` (stereo not given in full) was -0.249% (active). In the case of `Nc1ccc2c3c(cccc13)-c1ccccc1-2` it was 4.53% (active); in that of `Nc1c(C(=O)c2ccc(Cl)s2)sc2nc3c(cc12)CCCC3`, 106%. In the case of `O=Cc1c(OCc2cnnn2CC(=O)Nc2ccc(Br)cc2)ccc2ccccc12` it was 105%; in that of `Brc1ccc2[nH]cc(-c3nc(-c4c[nH]c5ncccc45)cs3)c2c1`, 32.7%. On to `C=CCN=C(N)SCCCCCCSC(N)=NCC=C`, for which the growth is 75.8%. Turning to `O=C(/C=C/c1ccc(Cl)cc1)c1ccc(Nc2ccnc3cc(Cl)ccc23)cc1`, the growth is 23.2%. For the compound `CC(C)c1ccc2c(c1)CC[C@H]1[C@](C)(C(=O)OCC#CCN3CCCC3)CCC[C@]21C`, the growth is 55.5%. The value for `Cc1nc2sc(C(=O)Nc3cccc(Br)c3)c(N)c2cc1C(=O)c1ccc(C(F)(F)F)cc1` was 98.7%. In the case of `O=c1oc2ccc(Cl)cc2c(=O)n1-c1ccc(Cl)cc1F` it was -44.5% (active). As for `Cc1cc(-c2ccccc2)cc(C)n1`, the growth was 104%.

Take `COc1cccc(CCC(=O)c2cc3c(N)c(C(=O)Nc4cccc(Cl)c4C)sc3nc2C)c1`: the growth was 0.884% (active).

Turning to `Nc1ccc2c(c1)C(=O)NC2=O`, the growth was 71.1%. The value for `CC1=C([Se]CC(OC(=O)[C@@H](CO)NC(=O)OC(C)(C)C)C(=O)NCCCCCC(=O)OCc2ccccc2)C(=O)c2ccccc2C1=O` (stereo not given in full) was -32.9% (active); that for `C[C@]12CC[C@@H]3c4cc(OC(F)F)c(O)cc4CC[C@H]3[C@@H]1CC[C@@H]2OS(N)(=O)=O` was 7.66% (active); that for `CCOC(=O)c1ccc(C(C)(C)C)cc1` was 90.4%.

For `Clc1cc(Cl)c(Cl)c(-c2nnc(SCc3ccncc3Br)o2)c1`, the growth is 88.8%. The value for `COc1ccc(-c2nnc(COc3ccc(NC(=O)Nc4ccccc4)cc3F)o2)cc1` was 86.8%.

For `O=C(C(Br)C(Br)c1ccccc1)C(Br)C(Br)c1ccccc1` (stereo not given), the growth was -49.7% (active). In the case of `COCCNC1=C(Cl)C(=O)c2ccccc2C1=O`, the growth is 110%. The value for `Cc1ccc(/C=C/C(=O)C(=O)/C=C/c2ccc(C)cc2)cc1` was 93.3%; that for `COc1cnc2c(c1)C(=O)c1c-2n(CCCN2CCNCC2)c(=O)c2cc([N+](=O)[O-])ccc12` was -49% (active); that for `Cc1cnc(N)nc1OCC(C)(C)CNC(=O)c1cccc(-c2ccc(S(=O)(=O)Nc3ccc4c(c3)N(C(=O)C3CC3)CCC4)cc2)c1` was 18.2%.

For `COc1ccc2c(c1)CC[C@@H]1[C@@H]2CC[C@]2(C)[C@@H](O)C(=O)C[C@@H]12`, the growth was 108%.

The values are drawn from PubChem BioAssay (NCI).
